In the library only some 3.7% were active in any assay of this set; here they are far more common.
ANO1 block – TMEM16A chloride channel inhibitors, primary screen, cell-based, HTS; Anoctamin-1 (Mus musculus), Q8BHY3; HEK293 TMEM16A/YFP iodide influx fluorescence, ionomycin; normalized B-score (activity score, 25-100; higher = stronger inhibition) at 10 µM; 310,000 compounds, 1.2% hits;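 active means ratio plate-corrected score three or more library SD toward inhibition, starting fluorescence score within five deviations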;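 further: score derived from kinetic fluorescence span divided by baseline fluorescence per well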
TMEM16A act – TMEM16A chloride channel activators or potentiators, primary screen, cell-based, HTS | Anoctamin-1 (Mus musculus), Q8BHY3 | HEK293 TMEM16A/YFP-H148Q/I152L, iodide quench fluorescence; stronger effect = lower value | B-score at 10 µM | 340,000 compounds, 0.3% hits | AID 623877, 2012;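 active means fluorescence-ratio B-score plate-corrected deviation score at least 3 library SD below zero, with starting fluorescence score within 5 deviations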;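 further: channel opened by trigger with iodide after compound preincubation; score built on the fluorescence ratio of max minus min over baseline; more negative score means more quench and so TMEM16A activation or potentiation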
CHT block – inhibitors of human choline transporter CHT | High affinity choline transporter 1 (Homo sapiens), Q9GZV3 | CHT-expressing cells, membrane potential dye, choline response; stronger effect = lower value | B-score at 10 µM | 310,000 compounds, 0.86% hits | AID 488975, 2010;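 active means B-score over 3 SD under the library average, and starting fluorescence ratio not unusually high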;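 further: choline stimulus applied at its EC90 after an EC20 pre-addition; B-score computed on integrated fluorescence ratio after choline addition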
CHT allo act – CHT positive allosteric modulators, primary screen, cell-based, membrane potential dye, choline EC20 | High affinity choline transporter 1 (Homo sapiens), Q9GZV3 | CHT-expressing cells; stronger effect = higher value; LV-AA mutant CHT in HEK293 cells | B-score at 10 µM | 310,000 compounds, 0.49% hits;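 active means initial fluorescence not abnormally high and integrated response B-score, plate-corrected, over 3 SD above library mean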
Kir21 inh – inhibitors of mouse Kir2.1 inward-rectifier potassium channel; Inward rectifier potassium channel 2 (Mus musculus), P35561; HEK293-Kir2.1, FluxOR thallium flux fluorescence; stronger effect = lower value; B-score at 10 µM; 310,000 compounds, 0.85% hits; AID 1672, 2009;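 active means fluorescence ratio B-score at or below minus 3 SD of library scores, with starting-brightness B-score within 2 SD, cut at about -4.2 in these data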;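 further: channel flux triggered by added potassium and thallium sulfate stimulus; B-score of peak minus minimum fluorescence over baseline after thallium stimulus; more negative B-score means stronger Kir2.1 block with less thallium influx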
GPR7 antag – GPR7 receptor antagonists, primary screen, cell-based, fluorescence, single concentration. GPR7-expressing cells, fluorescence antagonist assay. AID 1861, 2009. 290,000 compounds, 1.1% hits. inhibition, % at 4.4 µM; in the data active means inhibition above about 16%, passing the limit was not always enough;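 further: cells stimulated with the agonist NPW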
Target sequence (P48145 whole entry, looked up): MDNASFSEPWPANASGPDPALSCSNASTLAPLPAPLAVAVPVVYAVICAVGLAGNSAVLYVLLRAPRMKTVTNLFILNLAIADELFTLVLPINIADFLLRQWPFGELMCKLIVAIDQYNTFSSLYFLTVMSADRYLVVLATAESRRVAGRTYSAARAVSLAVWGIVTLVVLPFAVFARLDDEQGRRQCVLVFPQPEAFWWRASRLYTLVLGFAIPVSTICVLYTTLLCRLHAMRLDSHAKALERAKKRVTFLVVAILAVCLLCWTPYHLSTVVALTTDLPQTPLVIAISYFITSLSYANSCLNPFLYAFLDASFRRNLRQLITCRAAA
hERG inh – hERG channel inhibition, counter-screen for Kir2.1 inhibitor project, cell-based, thallium flux. shares compounds with Kir21 inh. hERG-expressing cells. inhibition, % at 10 µM. 320 compounds, 20% hits. AID 2236, 2010;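 further: host cells are CHO cells stably expressing hERG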
KCNK9 inh – KCNK9 channel inhibition, selectivity assay for Kir2.1 inhibitor project, cell-based. shares compounds with Kir21 inh. inhibition, % at 10 µM. KCNK9-expressing cells, ion flux inhibition. 320 compounds, 5% hits
Kir2-1 patch inh – mouse Kir2.1 channel blockers, Kir2.1 inhibitor project, cell-based, secondary, automated electrophysiology; shares compounds with Kir21 inh; Kir2.1 cells, automated patch-clamp current inhibition; inhibition, % at 25 µM; 320 compounds, 71% hits; AID 463252, 2010
Of the large screens only hits and unclear results are named; the others gave an inactive call (follow-up assays come after a bar, where shown). Unless noted, how the calls were made is not given here.

CCOC(=O)c1cnc(-n2[nH]c(C)c(Cc3ccccc3)c2=O)[nH]c1=O	GPR7 antag 17.0
O=C(CCc1cccc(Cl)c1)N1CCCC(Nc2ccccc2)C1 (stereo not given)	Kir21 inh -6.89
COc1ccc(CN(C)CC(O)COC(c2ccccc2)c2ccccc2)c(OC)c1OC (stereo not given)	Kir21 inh -5.95 | hERG inh 69.0% | KCNK9 inh inactive | Kir2-1 patch inh inactive
CCOC(=O)N1CCN(Cc2cc(=O)oc3cc4c(cc23)CCC4)CC1	TMEM16A act -13.6
Cc1cccc(Nc2nc(NCCCN3CCOCC3)nc(N)c2[N+](=O)[O-])c1	none
C=CCn1c(NS(=O)(=O)c2ccccc2)c(S(=O)(=O)c2ccc(C)cc2)c2nc3ccccc3nc21	none
COc1ccc(CNC(=O)COC(=O)c2ccc(F)c(S(=O)(=O)N3CCOCC3)c2)cc1	none (no result: ANO1 block, CHT block, CHT allo act, Kir21 inh, GPR7 antag)
CCOc1ccccc1CNCCNC(=O)c1nonc1N	none
COc1ccc(OC)c2c1C(=O)C(Cl)=C(Cl)C2=O	Kir21 inh -4.3
Cn1c(=O)c2c(ncn2CC(=O)Nc2cc(S(=O)(=O)N3CCCCC3)ccc2O)n(C)c1=O	none (no result: ANO1 block, CHT block, CHT allo act, Kir21 inh, GPR7 antag)
COc1ccc(CNCc2cc(Cl)ccc2O)cc1	none (no result: Kir21 inh, GPR7 antag)
COc1ccc(S(=O)(=O)N2CCN(C(=O)c3ccco3)CC2)c(C)c1C	none
Cc1c(C(=O)N(CCO)Cc2ccccc2)oc2c(F)cccc12	none
C=CC[n+]1c(-c2ccc(OC)cc2)csc1NNC(=O)Nc1ccccc1	ANO1 block 100
COc1cc(CNCc2ccc(SC)cc2)cc(OC)c1	Kir21 inh -5.2
Cc1ccc(CNC(=O)c2ccc(Cn3nc(C)c(Cl)c3C)o2)cc1	Kir21 inh -9
CCC(=O)c1ccc(N2CCN(C(=O)c3ccc(F)cc3)CC2)c(F)c1	ANO1 block 25
C=CC[n+]1c(-c2ccc(C)cc2)csc1Nc1ccc(NC(C)=O)cc1	none (no result: ANO1 block, CHT block, CHT allo act)
COc1ccc(CN2CCC(=O)N([C@H](CO)c3ccccc3)CC2)cc1	TMEM16A act -11
COc1cc(NS(=O)(=O)c2ccc(Nc3nc(-c4ccccc4)cs3)cc2)nc(OC)n1	none | hERG inh inactive | KCNK9 inh inactive | Kir2-1 patch inh inactive
Cc1cccn2c(=O)c3cc(S(=O)(=O)c4ccc(Br)cc4)c(=N)n(C4CCCC4)c3nc12	none | hERG inh inactive | KCNK9 inh inactive | Kir2-1 patch inh inactive
CS(=O)(=O)Nc1ccc(C(=O)Nc2ccc(S(=O)(=O)Nc3nccs3)cc2)cc1	none
COc1ccc(CCNCC(O)COc2ccc(OC)cc2C(C)(C)C)cc1 (stereo not given)	Kir21 inh -6.19 | hERG inh 61.0% | KCNK9 inh inactive | Kir2-1 patch inh inactive
CC1CCC(NC(=O)Cn2cnc3sccc3c2=O)CC1 (stereo not given)	TMEM16A act -4.8 (no result: ANO1 block, CHT block, CHT allo act, Kir21 inh, GPR7 antag)
Cc1cc(/C=N/n2cnnc2)c(C)n1-c1ccc(Cl)cc1	none
Clc1ccc(Nc2ccc(NCc3ccccc3)nn2)cc1	Kir21 inh -5.5, GPR7 antag 19
Cc1noc(C)c1C(=O)NCCc1c(C)[nH]c2ccccc12	none
CC(C)(C)c1ccc(C(=O)N2CCC(C(=O)NC3CCCCCC3)CC2)cc1	CHT block -5.1
O=c1c(C(c2ccccc2)c2c(O)sc3ccccc3c2=O)c(O)sc2ccccc12	ANO1 block 100, CHT block -5.2
COc1ccc(CNCC(O)COc2ccc(C)cc2[N+](=O)[O-])cc1 (stereo not given)	Kir21 inh -8.7 | hERG inh inactive | KCNK9 inh inactive | Kir2-1 patch inh 61.4%
COC(=O)C1=C(C)NC(=S)NC1c1ccc(-c2cc(Cl)ccc2Cl)o1 (stereo not given)	none
CC1=NCCN1CCNC(=O)Nc1ccc(C(C)(C)C)cc1	none
O=c1c2ccccc2nnn1Cc1ccc(F)cc1	ANO1 block 100
O=c1[nH]c(=S)[nH]c2sc3c(c12)CCCCCC3	none
COc1ccc(CCNC(=O)Cn2nnc(-c3cccc(OC)c3OC)n2)cc1OC	none
Nc1ccccc1-n1c(=O)n(Cc2ccccc2F)c(=O)c2[nH]cnc21	none
CCCCn1c(NC(=O)c2ccc(F)cc2)c(C#N)c2nc3ccccc3nc21	ANO1 block 100 (no result: TMEM16A act, GPR7 antag)
CC[n+]1ccc2cc(OC)c(OC)cc2c1Cc1ccc(OC)c(OC)c1	CHT allo act 6.3
Cc1ccc(-n2c(-c3ccccc3)c[n+]3c2CCc2ccccc2-3)c(C)c1	Kir21 inh -8.17, GPR7 antag 63.6
CC1(C)Cc2c(sc3nc(-c4cccs4)n(N)c(=O)c23)CO1	none
CC1=NN(c2ccc(C(=O)O)cc2)C(=O)/C1=C/c1ccc(-c2ccccc2F)o1	ANO1 block 100
Cc1cc(C)n(-c2nc3ccccc3nc2Nc2ccc3c(c2)OCO3)n1	none
O=S(=O)(Cc1ccccc1Cl)NCCc1ccccc1	none
O=C(O)COc1ccccc1/C=N/NC(=O)CSc1nc2ccccc2n1Cc1ccc(Cl)cc1	none
COc1ccc(NC(=O)COc2ccccc2C)cc1S(=O)(=O)N1CCCCC1	none (no result: GPR7 antag)
Cc1ccc([C@H]2C(C#N)=C(N)Oc3cc(C)oc(=O)c32)o1	TMEM16A act -4.6
O=S(=O)(Nc1c(S(=O)(=O)c2ccccc2)c2nc3ccccc3nc2n1C1CCCCC1)c1ccccc1	ANO1 block 100, Kir21 inh -5.1
CCOc1cc(/C=N/O)ccc1OS(=O)(=O)c1ccc(C)cc1	Kir21 inh -7.52 | hERG inh inactive | KCNK9 inh inactive | Kir2-1 patch inh 6.7%
CCOc1cc(CNC2CCCC2)ccc1OCc1ccccc1Cl	Kir21 inh -4.4
CCOC(=O)c1c(CSC(=N)N)n(-c2ccc(C)cc2)c2cc(Br)c(OC(C)=O)cc12	ANO1 block 100, Kir21 inh -15
O=C(NC1CCCC1)C1CCN(C(=O)c2ccc(Cl)cc2)CC1	none
CCOC(=O)/C(N=Nc1ccc2c(c1)OCO2)=C(\C)O	none
Cc1ccc2nc3c(cc(C(=O)NC4CCCC4)c(=N)n3CCCn3ccnc3)c(=O)n2c1	CHT allo act 6.4 (no result: TMEM16A act)

High-throughput results (PubChem BioAssay)
